Experimental data from PubChem BioAssay AID1159580 (chemical genetic matrix, 2015).
About 2,000 (36%) of roughly 5,500 compounds were called active. About 18% were inconclusive and are not listed. No stated cut-off is given here; in the data, active means normalized growth mostly below about 0.91 (no sharp cut-off); inconclusive means no clear call, values can overlap the other calls; inactive means mostly above about 0.92. Some of the results follow.

Assay: chemical genetic growth profiling, strain panel (AID 1159580);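 further: tested at 20 µM; growth read once vehicle control cultures reached saturation at 30 °C; 1 = growth at the plate median or of vehicle wells; lower values mean less growth of the strain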
Settings: S. cerevisiae deletion strains, growth OD

Measured: normalized growth

FC(F)(F)COCC(F)(F)F
inactive: locus YAL021C, strain ccr4, hits give low values 1.02 | locus YAL026C, strain drs2, hits give low values 1.04 | locus YAL030W, strain snc1, hits give low values 0.993 | locus YBL061C, strain skt5, hits give low values 1.03 | locus YBR009C, strain hhf1, hits give low values 0.998 | locus YBR023C, strain chs3, hits give low values 1.03 | locus YBR171W, strain sec66, hits give low values 1.01 | locus YBR231C, strain swc5, hits give low values 1.02 | locus YBR279W, strain paf1, hits give low values 1.02 | locus YCL011C, strain gbp2, hits give low values 1.02 | locus YCL016C, strain dcc1, hits give low values 1.03 | locus YCL069W, strain vba3, hits give low values 1.03 | locus YCR088W, strain abp1, hits give low values 1.01 | locus YDL005C, strain med2, hits give low values 1.01 | locus YDL040C, strain nat1, hits give low values 1.02 | locus YDR001C, strain nth1, hits give low values 1.01 | locus YDR069C, strain doa4, hits give low values 1.02 | locus YDR137W, strain rgp1, hits give low values 1.03 | locus YDR159W, strain sac3, hits give low values 0.963 | locus YDR195W, strain ref2 0.996 | locus YDR297W, strain sur2, hits give low values 1.01 | locus YDR334W, strain swr1, hits give low values 1.01 | locus YDR335W, strain msn5, hits give low values 1.03 | locus YDR392W, strain spt3, hits give low values 0.971 | locus YEL003W, strain gim4, hits give low values 0.992 | locus YEL037C, strain rad23, hits give low values 1.01 | locus YEL061C, strain CIN8 (second series), hits give low values 1 | locus YER015W, strain faa2, hits give low values 1.02 | locus YER016W, strain bim1, hits give low values 1.03 | locus YER111C, strain swi4, hits give low values 1.01 | locus YER155C, strain BEM2 (second series), hits give low values 0.986 | locus YFR010W, strain ubp6, hits give low values 0.999 | locus YGL167C, strain pmr1, hits give low values 1.02 | locus YGL173C, strain kem1, hits give low values 1 | locus YGL227W, strain vid30, hits give low values 1.02 | locus YGL240W, strain doc1, hits give low values 0.996 | locus YGL253W, strain hxk2, hits give low values 1.03 | locus YHR013C, strain ard1, hits give low values 1.02 | locus YHR027C, strain rpn1, hits give low values 1.02 | locus YHR030C, strain SLT2, hits give low values 0.998 | locus YHR079C, strain IRE1, hits give low values 0.96 | locus YHR142W, strain chs7, hits give low values 1.03 | locus YJL092W, strain hpr5, hits give low values 1.02 | locus YJL095W, strain BCK1 (second series), hits give low values 1.03 | locus YJL095W, strain BCK1, hits give low values 1 | locus YJL115W, strain asf1, hits give low values 1.02 | locus YJL129C, strain trk1, hits give low values 1.04 | locus YJL154C, strain vps35, hits give low values 1.04 | locus YJL164C, strain tpk1, hits give low values 1.02 | locus YJL166W, strain qcr8, hits give low values 0.986 | locus YJL187C, strain SWE1, hits give low values 1.02 | locus YJR066W, strain TOR1, hits give low values 0.938 | locus YKL160W, strain elf1, hits give low values 1.01 | locus YKR026C, strain gcn3, hits give low values 1.01 | locus YKR091W, strain srl3, hits give low values 1.01 | locus YLL001W, strain dnm1, hits give low values 0.988 | locus YLL026W, hits give low values 1 | locus YLL041C, strain sdh2, hits give low values 1.02 | locus YLR027C, strain aat2, hits give low values 1.02 | locus YLR113W, strain HOG1, hits give low values 0.999 | locus YLR221C, strain rsa3, hits give low values 0.996 | locus YLR258W, strain gsy2, hits give low values 1.04 | locus YLR262C, strain YPT6 (second series), hits give low values 0.992 | locus YLR320W, strain mms22, hits give low values 0.968 | locus YLR342W, strain FKS1, hits give low values 1.03 | locus YLR357W, strain rsc2, hits give low values 1.01 | locus YLR370C, strain arc18, hits give low values 1.03 | locus YLR384C, strain iki3, hits give low values 1.02 | locus YML120C, strain ndi1, hits give low values 1 | locus YMR058W, strain fet3, hits give low values 1.04 | locus YMR125W, strain sto1, hits give low values 1.04 | locus YMR129W, hits give low values 1 | locus YMR205C, strain PFK2, hits give low values 1 | locus YMR231W, strain pep5, hits give low values 1.01 | locus YNL071W, strain lat1, hits give low values 1.03 | locus YNL183C, strain NPR1, hits give low values 0.948 | locus YNL209W, strain ssb2, hits give low values 1.03 | locus YNL248C, strain rpa49, hits give low values 1.04 | locus YNL322C, strain KRE1 (second series), hits give low values 1.02 | locus YNR049C, strain mso1, hits give low values 1.01 | locus YOR001W, strain rrp6, hits give low values 0.986 | locus YOR070C, strain gyp1, hits give low values 1.01 | locus YOR080W, strain dia2, hits give low values 1.01 | locus YOR083W, strain WHI5, hits give low values 0.981 | locus YOR106W, strain vam3, hits give low values 1.04 | locus YOR231W, strain MKK1, hits give low values 0.993 | locus YOR265W, strain rbl2, hits give low values 1.01 | locus YOR270C, strain vph1, hits give low values 1.07 | locus YOR290C, strain snf2, hits give low values 1.03 | locus YPL051W, strain arl3, hits give low values 1.03 | locus YPL078C, strain atp4, hits give low values 1.03 | locus YPL106C, strain sse1, hits give low values 0.983 | locus YPL240C, strain hsp82, hits give low values 1 | locus YPL256C, strain CLN2, hits give low values 0.948
